The text below walks through data of the supplement of paper PMC6522484.

± gives the standard deviation of the averaged measurements.

Assay [1] relates to DLD1. Briefly: cell viability (CellTiter-Glo) relative to plate median (fraction of plate median); higher = more viable cells. The following applies: 5 µM; treatment time 24 h; reporter: 7TFP. The essentials:
(§1)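 On parallel plates, a Tecan F500 reader recorded either firefly luciferase or CellTiterGlo luminescence. The plates held colorectal cancer cells stably transduced with lentiviral TCF/Wnt firefly luciferase reporters (7TFP or TCF4/Wnt), seeded in 384-well format and treated 24 h later with library compounds at a final 5 µM for 24 h. Per-well signals were normalised to the plate median (webcellHTS2, additive, no log transformation), and two independent replicates were averaged.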
Background: ATP-based viability assays read luminescence as a measure of living cells.

For assay [2], the system named is HCT116. The assay is described as above. The following applies: 5 µM; treatment time 24 h; reporter: TCF4/Wnt. The essentials: as §1
Assay [3] relates to SW480. Described as above. The note with it: 5 µM; treatment time 24 h; reporter: 7TFP. The essentials: as §1
The test system of assay [4] is DLD1. Briefly: TCF/Wnt firefly luciferase reporter signal relative to plate median (fraction of plate median); higher = higher Wnt reporter signal. The note with it: 5 µM; treatment time 24 h; reporter: 7TFP. A digest of the protocol: as §1
Assay [5] has as its system SW480. The description is as above. The note with it: 5 µM; treatment time 24 h; reporter: 7TFP. The essentials:
as §1

`C[C@H]1[C@H](C)CC[C@]2(C(=O)O)CC[C@]3(C)C(=CC[C@@H]4[C@@]5(C)C[C@@H](O)[C@H](O)[C@@](C)(CO)[C@@H]5CC[C@]43C)[C@H]12`: the cell viability in assay [1] was 1.04 ± 0.072; in assay [2], 1.1 ± 0.15; in assay [3], 1.1 ± 0.021. Moreover, the “TCF/Wnt firefly luciferase reporter signal” value was 0.974 ± 0.093 in assay [4] and 1.05 ± 0.035 in assay [5].

Consider `Cc1ccsc1/C=C/C1=NCCCN1C`, for which the cell viability came to 0.843 ± 0.058 in assay [1], 0.864 ± 0.044 in assay [2] and 0.9765 ± 0.00071 in assay [3]. Moreover, the figures for the “TCF/Wnt firefly luciferase reporter signal” value in assay [4] and in assay [5] were 1.04 ± 0.021 and 1 ± 0.083, respectively.

On to `CC[C@H](c1ccc(O)cc1)[C@@H](CC)c1ccc(O)cc1`, for which the cell viability in assay [1] stood at 1.05 ± 0.028; in assay [2] it was 1.12 ± 0.078; in assay [3] it was 1.04 ± 0.057. The figures for the “TCF/Wnt firefly luciferase reporter signal” value in assay [4] and in assay [5] were 1.125 ± 0.0071 and 1.09 ± 0.092, respectively.

For the compound `COc1ccc([C@H]2COc3c(ccc(O)c3OC)C2)c(OC)c1O`, the cell viability in assay [1] came out at 1.01 ± 0.038; in assay [2], 0.95 ± 0.052; in assay [3] it was 1.03 ± 0.014. Besides, the entries for the “TCF/Wnt firefly luciferase reporter signal” value in assay [4] and in assay [5] were 0.987 ± 0.13 and 0.878 ± 0.069, respectively.

Consider `COc1ccc2c(c1)OC/C(=C/c1ccc(OC)c(OC)c1)C2=O`, for which the figures for the cell viability in assay [1], in assay [2] and in assay [3] were 0.936 ± 0.028, 0.989 ± 0.086 and 0.966 ± 0.028, respectively. Further, the “TCF/Wnt firefly luciferase reporter signal” value in assay [4] worked out at 0.92 ± 0.021; in assay [5], 0.972 ± 0.083.

Consider `CC=CC(=O)N(CC)c1ccccc1C`, for which the cell viability in assay [1] worked out at 0.931 ± 0.093; in assay [2] it was 1.05 ± 0.028; in assay [3], 1.01 ± 0.021. The entries for the “TCF/Wnt firefly luciferase reporter signal” value in assay [4] and in assay [5] were 0.953 ± 0.081 and 0.8525 ± 0.0078, respectively.

For `CC1(C)CC2C1CC[C@]1(C)CCC3C(C(=O)O)CC(=O)O[C@@]32C1` (stereo not given in full) [3-HYDROXY-4-(SUCCIN-2-YL)-CARYOLANE delta-LACTONE], the cell viability in assay [1] was 1.01 ± 0.088; in assay [2] it was 0.9705 ± 0.00071; in assay [3] it was 0.962 ± 0.035. Further, the entries for the “TCF/Wnt firefly luciferase reporter signal” value in assay [4] and in assay [5] were 1.07 ± 0.085 and 0.986 ± 0.021, respectively.

Turning to `CC(C)(C)NC[C@H](O)c1ccc(O)c(CO)c1`, the cell viability in assay [1] was 1.01 ± 0.13; in assay [2], 0.93 ± 0.061; in assay [3], 0.972 ± 0.069. Besides, the “TCF/Wnt firefly luciferase reporter signal” value was 1.02 in assay [4] and 1.07 ± 0.092 in assay [5].

For `NCC(=O)CCC(=O)O`, the results for the cell viability in assay [1], in assay [2] and in assay [3] were 1.01 ± 0.021, 1.06 ± 0.042 and 1.01 ± 0.021, respectively. Further, the “TCF/Wnt firefly luciferase reporter signal” value in assay [4] is 1.1 ± 0.071; in assay [5], 1.07 ± 0.021.

For the compound `COc1ccc(-c2cc(=O)c3c(O)cc(O[C@@H]4O[C@H](CO[C@@H]5O[C@@H](C)[C@H](O)[C@@H](O)[C@H]5O)[C@@H](O)[C@H](O)[C@H]4O)cc3o2)cc1O`, the results for the cell viability in assay [1], in assay [2] and in assay [3] were 0.999 ± 0.03, 1.06 ± 0.12 and 0.96 ± 0.013, respectively. The “TCF/Wnt firefly luciferase reporter signal” value in assay [4] stood at 1.06 ± 0.13; in assay [5] it was 1.04 ± 0.021.

For `CCN1CCCC1CNC(=O)c1cc(S(N)(=O)=O)ccc1OC` (stereo not given), the cell viability came out at 0.985 ± 0.064 in assay [1], 0.954 ± 0.023 in assay [2] and 1.02 ± 0.071 in assay [3]. Moreover, the “TCF/Wnt firefly luciferase reporter signal” value in assay [4] was found to be 1.06 ± 0.22; in assay [5] it was 0.959 ± 0.072.

Take `Cc1cc(=O)oc2cc(O)cc(O)c12`: the results for the cell viability in assay [1], in assay [2] and in assay [3] were 1.05 ± 0.042, 1.11 ± 0.11 and 1 ± 0.053, respectively. Besides, the results for the “TCF/Wnt firefly luciferase reporter signal” value in assay [4] and in assay [5] were 0.888 ± 0.12 and 0.975 ± 0.12, respectively.

Turning to `CC[C@]1(O)C[C@H]2CN(CCc3c([nH]c4ccccc34)[C@@](C(=O)OC)(c3cc4c(cc3OC)N(C=O)[C@H]3[C@@](O)(C(=O)OC)[C@H](OC(C)=O)[C@]5(CC)C=CCN6CC[C@]43[C@@H]65)C2)C1`, the cell viability was 1.01 ± 0.16 in assay [1], 0.53 ± 0.064 in assay [2] and 1.17 ± 0.035 in assay [3]. The “TCF/Wnt firefly luciferase reporter signal” value in assay [4] came to 0.666 ± 0.091; in assay [5], 0.713 ± 0.075.

As to `CC(=O)O[C@@H]1CC2C(C)(C)[C@H](O)C=C[C@]2(C)C2CC[C@@]3(C)[C@H](c4ccoc4)OC(=O)C4OC43[C@@]21C` (stereo not given in full), the figures for the cell viability in assay [1], in assay [2] and in assay [3] were 1.05 ± 0.064, 1.08 ± 0.092 and 1.06 ± 0.028, respectively. Also, the “TCF/Wnt firefly luciferase reporter signal” value came out at 0.97 ± 0.042 in assay [4] and 0.926 ± 0.1 in assay [5].
